A number with no mark means an inactive call. Records with an inconclusive call do not appear. Where a call stands in place of a potency, no number is given. Calls of active or inactive are those of the source. Unless noted, the call rests on the fitted dose curve; in most records, active means well fitted curve in the direction sought with a large enough effect in the repeat runs; inconclusive means weak or mixed curves; inactive means no such curve, though single readings can be large; an effect the other way counts as inactive or inconclusive.
How the values were obtained:
[1] = qHTS assay to identify small molecule agonists of the estrogen receptor alpha (ER-alpha) signaling pathway in the presence of an antagonist - cell viability counter screen (AID 1259386);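 further: cells exposed to compounds for 22 h at 37 °C before the viability read; nearly all actives have a fitted effect of over 30% in size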; further: potency means the concentration at half of the fitted maximal effect; on activity change, negative = cytotoxicity: series mostly up to about 92 µM
In short: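 ICI-182,780 at 10.0nM final accompanies the compound titration (15 concentrations, 22hr, 37C) on VM7Luc4E2 cells. The CellTiter-Fluor fluorescence readout runs in the same wells as the luciferase assay.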

[2] = target: Progesterone receptor (Homo sapiens) (UniProt P06401); assay: qHTS assay to identify small molecule agonists of the progesterone receptor (PR) signaling pathway (AID 1346784; calls by dose curve; further: nearly all actives have a fitted effect of over 30% in size)
Sequence of Progesterone receptor (Homo sapiens) (P06401 whole entry, looked up): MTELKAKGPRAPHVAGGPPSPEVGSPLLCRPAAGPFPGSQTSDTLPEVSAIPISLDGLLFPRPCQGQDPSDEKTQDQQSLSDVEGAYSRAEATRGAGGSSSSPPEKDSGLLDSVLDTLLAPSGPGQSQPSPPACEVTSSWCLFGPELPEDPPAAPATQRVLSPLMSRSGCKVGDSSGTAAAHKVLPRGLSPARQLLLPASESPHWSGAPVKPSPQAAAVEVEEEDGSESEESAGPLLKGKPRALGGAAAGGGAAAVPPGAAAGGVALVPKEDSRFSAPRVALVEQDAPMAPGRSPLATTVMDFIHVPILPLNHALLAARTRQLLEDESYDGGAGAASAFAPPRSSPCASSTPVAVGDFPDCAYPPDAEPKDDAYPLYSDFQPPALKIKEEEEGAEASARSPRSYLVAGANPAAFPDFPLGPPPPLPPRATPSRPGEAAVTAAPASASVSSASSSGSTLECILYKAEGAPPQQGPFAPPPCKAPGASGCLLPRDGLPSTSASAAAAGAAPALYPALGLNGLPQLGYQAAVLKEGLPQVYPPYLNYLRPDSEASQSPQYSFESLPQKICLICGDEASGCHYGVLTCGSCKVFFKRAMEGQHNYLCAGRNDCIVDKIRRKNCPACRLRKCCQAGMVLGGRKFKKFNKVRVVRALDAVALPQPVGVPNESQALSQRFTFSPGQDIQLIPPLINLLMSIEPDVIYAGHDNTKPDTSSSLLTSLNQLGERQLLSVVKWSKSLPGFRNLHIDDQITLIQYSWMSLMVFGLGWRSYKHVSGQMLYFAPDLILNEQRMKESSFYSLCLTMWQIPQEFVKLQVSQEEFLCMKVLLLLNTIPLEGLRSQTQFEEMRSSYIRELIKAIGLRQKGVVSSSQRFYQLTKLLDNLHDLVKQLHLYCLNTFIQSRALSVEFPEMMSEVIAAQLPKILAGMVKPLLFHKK
In short: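 Beta-lactamase reporter read-out: after 16 hr compound treatment at 37C and a further 2 hr at room temperature with LiveBLAzer B/G FRET substrate, fluorescence was measured in PR-UAS-bla HEK 293T cells grown in 2% charcoal-stripped serum.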

[3] = target: Progesterone receptor (Homo sapiens) (UniProt P06401); assay: qHTS assay to identify small molecule antagonists of the progesterone receptor (PR) signaling pathway (AID 1346795; active means well fitted inhibition curve with a large enough effect in the signal ratio in the repeat runs, not every such curve was filed as active; the % refers to the signal ratio)
In short: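 Read-out is fluorescence from the LiveBLAzer B/G FRET substrate, cleaved by a UAS-controlled beta-lactamase in PR-UAS-bla HEK293T cells after 16 hr exposure to compound plus 1 nM promegestone (final), followed by 2 hr at room temperature.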

[4] = qHTS assay to identify small molecule antagonists of the progesterone receptor (PR) signaling pathway - cell viability counter screen (AID 1346798); further: nearly all actives have a fitted effect of over 50% in size; further: potency means the concentration at half of the fitted maximal effect;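 on activity change, negative = cytotoxicity: HEK293T PR-UAS-bla cells stimulated with the agonist R5020; series mostly up to about 92 µM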
In short: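 HEK293T PR-UAS-bla, 2% charcoal-stripped FBS; 4 hr pre-plate; cpd + R5020, 16 h 37C; LiveBLAzer read first; then CellTiter-Glo 30 min RT, luminescence.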

[5] = qHTS assay to identify small molecule agonists of the progesterone receptor (PR) signaling pathway - cell viability counter screen (AID 1346799; calls by dose curve; further: nearly all actives have a fitted effect of over 45% in size)
In short: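 Luminescence from CellTiter-Glo, added after the beta-lactamase FRET read in the same wells, gave cytotoxicity in PR-UAS-bla HEK293T cells treated with compounds for 16 hr at 37C.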

[6] = qHTS assay to identify small molecule antagonists of the TGF-beta/Smad signaling pathway - cell viability counter screen (AID 1346824); further: nearly all actives have a fitted effect of over 50% in size
In short: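 Cytotoxicity counter-screen run in the same wells as the beta-lactamase Smad reporter read: CellTiter-Glo luminescence after 30 min at room temperature. HEK 293T SBE-bla cells had 5 hr compound exposure at 37 C with TGF-beta1 (0.25 ng/mL stock).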

[7] = qHTS assay to identify small molecule agonists of the TGF-beta/Smad signaling pathway - cell viability counter screen (AID 1346829); further: top concentration of the series differs between compounds; nearly all actives have a fitted effect of over 45% in size
In short: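 Tox21 qHTS format: SBE-bla HEK 293T cells treated with DMSO-dissolved compounds for 5 hr; CellTiter-Glo luminescence after 30 min at room temperature.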

[8] = qHTS assay to identify small molecule agonists of the TGF-beta/Smad signaling pathway (AID 1346859; active means well fitted activation curve with a large enough effect in the signal ratio in the repeat runs, not every such curve was filed as active; the % refers to the signal ratio; further: series mostly up to about 77 µM)
In short: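 SBE-bla HEK 293T, 4,000 cells/well, plated o/n; cpd in DMSO, 5 hr, 37 C/5% CO2; B/G FRET substrate 2 hr RT; ex 405, em 460/530 nm.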

[9] = Human pregnane X receptor (PXR) small molecule agonists, qHTS cell viability counter screen (AID 1346977); further: nearly all actives have a fitted effect of over 50% in size; further: potency means the concentration at half of the fitted maximal effect
In short: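 PXR-Luc HepG2, 2,000 cells/well, 5% charcoal-stripped FBS; 5hr settle; cpd 24hr, 37C/5% CO2; CellTiter-Fluor at 23hr, read 1hr later (fluorescence).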

[10] = Caspase-3/7 induction in HepG2 cells by small molecules, qHTS assay (AID 1346978); further: nearly all actives have a fitted effect of over 15% in size
In short: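 Caspase-3/7 induction was measured by Caspase-Glo 3/7 luminescence (30 min, room temperature) after a 17 hr compound exposure of wild-type HepG2 cells seeded at 2,000 per well and pre-incubated 5 hr.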

[11] = Caspase-3/7 induction in CHO-K1 cells by small molecules, qHTS cell viability counter screen (AID 1346979); further: nearly all actives have a fitted effect of over 35% in size; further: potency means the concentration at half of the fitted maximal effect
In short: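 Cells (CHO-K1, wild type) are plated at 1,500 per well and incubated 5hr. Test compounds in DMSO are then pinned in, followed by 16hr at 37C and 5% CO2. Viability is read by CellTiter-Fluor fluorescence after 1hr.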

[12] = Caspase-3/7 induction in CHO-K1 cells by small molecules, qHTS assay (AID 1346980); further: nearly all actives have a fitted effect of over 15% in size
In short: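 Luminescent Caspase-Glo 3/7 read (30min, room temperature) quantified apoptosis induction. Cells were wild-type CHO-K1, treated with compound for 17hr at 37 C and 5% CO2.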

[13] = Caspase-3/7 induction in HepG2 cells by small molecules, qHTS cell viability counter screen (AID 1346981); further: series mostly up to about 92 µM; nearly all actives have a fitted effect of over 30% in size
In short: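 Multiplexed with the caspase-3/7 assay: HepG2 cells, 16 hr compound treatment, CellTiter-Fluor viability detection by fluorescence.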

[14] = target: Nuclear receptor subfamily 1 group I member 2 (Homo sapiens) (UniProt O75469); assay: Human pregnane X receptor (PXR) small molecule agonists, qHTS assay (AID 1346982); further: nearly all actives have a fitted effect of over 35% in size; further: potency means the concentration at half of the fitted maximal effect
Sequence of Nuclear receptor subfamily 1 group I member 2 (Homo sapiens) (O75469 whole entry, looked up): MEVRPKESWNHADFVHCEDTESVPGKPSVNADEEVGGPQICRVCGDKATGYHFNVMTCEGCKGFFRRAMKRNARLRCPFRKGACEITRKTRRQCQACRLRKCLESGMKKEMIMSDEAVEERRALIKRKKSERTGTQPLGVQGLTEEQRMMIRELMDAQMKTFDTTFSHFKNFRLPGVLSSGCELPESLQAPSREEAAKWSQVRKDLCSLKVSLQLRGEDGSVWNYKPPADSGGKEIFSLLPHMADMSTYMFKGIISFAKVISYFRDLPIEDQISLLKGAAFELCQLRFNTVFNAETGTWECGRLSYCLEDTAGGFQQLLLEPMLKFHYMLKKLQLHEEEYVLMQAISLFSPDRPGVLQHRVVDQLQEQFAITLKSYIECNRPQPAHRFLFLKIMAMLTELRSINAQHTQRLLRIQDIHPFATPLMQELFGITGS
In short: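 We seeded PXR-Luc HepG2 cells in assay medium containing 5% charcoal-stripped FBS, added compounds 5 hr later, incubated 24 hr, and read luminescence with ONE-Glo reagent.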

[15] = target: Cytochrome P450 2D6 (Homo sapiens) (UniProt P10635); assay: Cytochrome P450 Family 2 Subfamily D Member 6 (CYP2D6) small molecule antagonists: luciferase reporter qHTS assay (AID 1671196); further: nearly all actives have a fitted effect of over 50% in size; further: potency means the concentration at half of the fitted maximal effect
Sequence of Cytochrome P450 2D6 (Homo sapiens) (P10635 whole entry, looked up): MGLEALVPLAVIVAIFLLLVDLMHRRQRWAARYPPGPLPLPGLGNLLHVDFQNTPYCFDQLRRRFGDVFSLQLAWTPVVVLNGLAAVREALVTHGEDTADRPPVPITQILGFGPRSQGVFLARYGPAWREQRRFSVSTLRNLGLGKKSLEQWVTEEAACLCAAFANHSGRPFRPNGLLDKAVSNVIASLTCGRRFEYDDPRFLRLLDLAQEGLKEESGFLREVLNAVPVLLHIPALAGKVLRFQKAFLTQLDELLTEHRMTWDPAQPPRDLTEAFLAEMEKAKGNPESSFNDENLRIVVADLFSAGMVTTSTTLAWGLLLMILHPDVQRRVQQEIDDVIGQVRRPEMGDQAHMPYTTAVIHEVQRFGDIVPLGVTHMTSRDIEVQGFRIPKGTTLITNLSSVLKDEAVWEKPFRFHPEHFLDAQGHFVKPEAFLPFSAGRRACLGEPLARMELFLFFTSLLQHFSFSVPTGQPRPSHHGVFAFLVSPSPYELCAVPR
In short: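 Luminescence (RLU), read 20 min after detection reagent, indicated CYP2D6 conversion of proluciferin to luciferin during a 1 h NADPH-dependent reaction at room temperature.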

[16] = target: Nuclear receptor subfamily 1 group I member 2 (Rattus norvegicus) (UniProt Q9R1A7); assay: Rat pregnane X receptor (rPXR) activation by small molecules, qHTS assay (AID 1346983); details: rPXR luciferase reporter cells, One-Glo luminescence, 24 h; max activation: stronger effect = higher value; further: nearly all actives have a fitted effect of over 20% in size
Sequence of Nuclear receptor subfamily 1 group I member 2 (Rattus norvegicus) (Q9R1A7 whole entry, looked up): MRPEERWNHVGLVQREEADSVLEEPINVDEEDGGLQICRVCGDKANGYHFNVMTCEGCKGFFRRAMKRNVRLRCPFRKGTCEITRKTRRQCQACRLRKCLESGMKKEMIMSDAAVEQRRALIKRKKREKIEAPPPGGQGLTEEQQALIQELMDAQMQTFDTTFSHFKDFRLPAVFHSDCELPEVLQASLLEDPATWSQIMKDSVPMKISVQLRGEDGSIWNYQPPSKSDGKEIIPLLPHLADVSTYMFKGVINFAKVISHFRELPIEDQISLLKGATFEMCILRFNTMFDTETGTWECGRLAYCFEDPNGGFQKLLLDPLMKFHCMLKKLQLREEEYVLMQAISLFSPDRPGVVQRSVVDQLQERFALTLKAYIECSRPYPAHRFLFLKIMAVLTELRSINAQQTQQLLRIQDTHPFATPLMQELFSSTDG
In short: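 Luminescent readout (One-Glo luciferase, 30 min room temperature) followed 24 hr compound treatment at 37 C of rPXR cells plated 2,000 per well and preincubated 5hr; qHTS format with compounds delivered in DMSO.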

[17] = target: Thyrotropin-releasing hormone receptor (Homo sapiens) (UniProt P34981); assay: qHTS assay to identify small molecule antagonists of the thyrotropin-releasing hormone receptor (TRHR) signaling pathway (AID 1346877; active means well fitted inhibition curve with a large enough effect in the repeat runs, not every such curve was filed as active; further: series mostly up to about 51 µM)
Sequence of Thyrotropin-releasing hormone receptor (Homo sapiens) (P34981 whole entry, looked up): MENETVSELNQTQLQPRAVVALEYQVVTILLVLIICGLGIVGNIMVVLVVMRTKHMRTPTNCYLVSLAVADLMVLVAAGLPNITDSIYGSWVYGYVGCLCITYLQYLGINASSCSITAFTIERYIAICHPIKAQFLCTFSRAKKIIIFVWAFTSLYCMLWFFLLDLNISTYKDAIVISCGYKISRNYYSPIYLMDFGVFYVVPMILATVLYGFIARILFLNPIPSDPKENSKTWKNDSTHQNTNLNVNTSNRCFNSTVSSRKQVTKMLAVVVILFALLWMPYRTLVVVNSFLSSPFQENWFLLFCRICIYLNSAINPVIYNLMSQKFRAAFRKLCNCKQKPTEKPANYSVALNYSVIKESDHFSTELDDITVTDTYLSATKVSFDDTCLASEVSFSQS
In short: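 Screening used HEK293 cells engineered with TRHR, with a brief 5 min room-temperature compound exposure preceding addition of TRH to 1 nM. The read-out was kinetic calcium-dye fluorescence, concentration-response from 15 doses in triplicate.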

[18] = target: Thyrotropin-releasing hormone receptor (Homo sapiens) (UniProt P34981); assay: qHTS assay to identify small molecule agonists of the thyrotropin-releasing hormone receptor (TRHR) signaling pathway (AID 1346891; calls by dose curve; further: series mostly up to about 58 µM)
In short: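 Intracellular calcium rise, read as fluorescence every second for 3 min, served as the agonist signal in dye-loaded HEK293 cells expressing TRHR; each compound ran at 15 concentrations in triplicate.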

SMILES: CCN(O)CC
- Potency [1]: inactive
- Potency [2]: inactive
- Potency [3]: inactive
- Potency [4]: inactive
- Potency [5]: inactive
- outcome [6]: inactive
- outcome [7]: inactive
- outcome [8]: inactive
- Potency [9]: 30 µM (active)
- Potency [10]: inactive
- Potency [11]: 26.7 µM (active)
- outcome [12]: inactive
- Potency [13]: inactive
- Potency [14]: 59.8 µM (active)
- Potency [15]: inactive

SMILES: ClC(Cl)Cl
- Potency [1]: inactive
- Potency [2]: inactive
- outcome [6]: inactive
- outcome [7]: inactive
- outcome [8]: inactive
- Potency [9]: inactive
- Potency [10]: inactive
- outcome [12]: inactive
- Potency [13]: inactive
- max activation [16]: 0.159%

SMILES: CC1CN(c2ccccc2)NC1=O (stereo not given)
- Potency [1]: inactive
- Potency [4]: inactive
- Potency [5]: inactive
- outcome [6]: inactive
- outcome [8]: inactive
- outcome [17]: inactive
- Potency [18]: inactive
- Potency [10]: inactive
- Potency [11]: inactive
- outcome [12]: inactive
- Potency [13]: inactive
- Potency [14]: 54.5 µM (active)
- Potency [15]: 31.7 µM (active)

SMILES: Nc1ccc(Oc2ccc(N)c(N)c2)cc1
- Potency [1]: 54.5 µM (active)
- outcome [6]: inactive
- outcome [7]: inactive
- outcome [8]: inactive
- outcome [17]: inactive
- Potency [18]: inactive
- Potency [10]: inactive
- outcome [12]: inactive
- Potency [14]: 19.3 µM (active)
- Potency [15]: 5.64 µM (active)

SMILES: CCCOc1ccc2c(c1)CC[C@@H]1[C@@H]2CC[C@]2(C)C(OC)CC[C@@H]12 (stereo not given in full)
- Potency [1]: inactive
- Potency [4]: inactive
- outcome [6]: inactive
- outcome [7]: inactive
- outcome [8]: inactive
- outcome [17]: inactive
- Potency [18]: inactive
- Potency [9]: inactive
- Potency [10]: inactive
- outcome [12]: inactive
- Potency [13]: inactive
- Potency [14]: inactive
- Potency [15]: 15.5 µM (active)

SMILES: O=C1CCCCC1C1CCCCC1 (stereo not given)
- Potency [2]: inactive
- Potency [3]: inactive
- Potency [4]: inactive
- Potency [5]: inactive
- outcome [6]: inactive
- outcome [7]: inactive
- outcome [8]: inactive
- outcome [17]: inactive
- Potency [18]: inactive
- Potency [9]: inactive
- Potency [10]: inactive
- Potency [11]: inactive
- outcome [12]: inactive
- Potency [13]: inactive
- Potency [14]: inactive
- Potency [15]: inactive

SMILES: O=C(O)c1ccccc1Nc1cc(Cl)ccc1C(=O)O
- activity change, negative = cytotoxicity [1]: -2.8% [at 19 µM]
- Potency [4]: 13 µM (active)
- viability change, negative = cytotoxic [6]: 0.61% [at 15.8 µM]
- activity change, negative = cytotoxicity [7]: 9.07% [at 15.8 µM]
- activation [8]: -1.11% [at 15.8 µM]
- activity, negative = inhibition [17]: 1.01% [at 10.5 µM]
- activation [18]: -0.215% [at 11.8 µM]
- activity change, negative = cytotoxicity [9]: 7.26% [at 19 µM]
- caspase activation [10]: 0.287% [at 19 µM]
- activity change, negative = cytotoxicity [11]: 5.08% [at 19 µM]
- caspase-3/7 activation [12]: 1.36% [at 19 µM]
- activity change, negative = cytotoxicity [13]: 3.27% [at 19 µM]
- activation [14]: 5.75% [at 19 µM]
- Potency [15]: 1.51 µM (active)

SMILES: CC(C)c1ccccc1
- Potency [1]: inactive
- Potency [2]: inactive
- outcome [6]: inactive
- outcome [7]: inactive
- outcome [8]: inactive
- outcome [17]: inactive
- Potency [18]: inactive
- Potency [9]: inactive
- Potency [10]: inactive
- Potency [11]: inactive
- outcome [12]: inactive
- Potency [13]: inactive
- Potency [14]: inactive
- Potency [15]: inactive

Source: PubChem BioAssay (Tox21)
